Data: PubChem BioAssay (NCI)
Compounds without any hit were thinned out: in the full panel of roughly 83,000, 20% have a hit.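 The test compound was applied at a single concentration to cells in 96-well plates for 48 hours, and percent growth was recorded.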 A number with no mark means an inactive call. Activity calls are given as the source filed them. How the source made its calls: active means growth percent below 10; inactive means the rest.

Tests used:
Experiment in all cases: NCI-60 one-dose screen, 48 h (100 = growth as untreated, 0 = no growth, -100 = all killed)
NCI-H23 lung = conditions: 10 µM unless noted
NCI-H226 lung = conditions: 10 µM unless noted
DU-145 prostate = conditions: 10 µM unless noted
MDA-MB-231 breast = conditions: 10 µM unless noted
SF-268 CNS = conditions: 10 µM unless noted
M14 melanoma = conditions: 10 µM unless noted
HCT-15 colon = conditions: 10 µM
HT29 colon = conditions: 10 µM unless noted
PC-3 prostate = conditions: 10 µM unless noted
UACC-62 melanoma = conditions: 10 µM unless noted
LOX IMVI melanoma = conditions: 10 µM unless noted
SK-MEL-28 melanoma = conditions: 10 µM unless noted
OVCAR-8 ovarian = conditions: 10 µM unless noted
OVCAR-5 ovarian = conditions: 10 µM unless noted
SK-OV-3 ovarian = conditions: 10 µM unless noted
OVCAR-3 ovarian = conditions: 10 µM unless noted
NCI/ADR-RES ovarian = conditions: 10 µM unless noted
SW-620 colon = conditions: 10 µM unless noted
MCF7 breast = conditions: 10 µM unless noted
KM12 colon = conditions: 10 µM unless noted

SMILES | growth (NCI-H23 lung) | growth (NCI-H226 lung) | growth (DU-145 prostate) | growth (MDA-MB-231 breast) | growth (SF-268 CNS) | growth (M14 melanoma) | growth (HCT-15 colon) | growth (HT29 colon) | growth (PC-3 prostate) [%] | growth (UACC-62 melanoma) [%] | growth (LOX IMVI melanoma) | growth (SK-MEL-28 melanoma) [%] | growth (OVCAR-8 ovarian) | growth (OVCAR-5 ovarian) | growth (SK-OV-3 ovarian) | growth (OVCAR-3 ovarian) | growth (NCI/ADR-RES ovarian) | growth (SW-620 colon) | growth (MCF7 breast) | growth (KM12 colon)
NC(Cc1ccc2c(c1)OCO2)c1ccc2c(c1)OCO2 (stereo not drawn) | 105% | 105% | 116% | 107% | 103% | 102% | 115% | 102% | 93.4 | 92.6 | 99.8% | 101 | 102% | 109% | 108% | 120% | 107% | 101% | 89.2% | 109%
C[CH2][Pb]([CH2]C)([CH2]C)[O]C(=O)COc1ccccc1 | -6.75% (active) | 23.2% | -6.43% (active) | 20.1% | -10.1% (active) | 14.6% | 12.4% | 4.3% (active) | 20.3 | 25.3 | -35.8% (active) | 28.3 | 9.05% (active) | -5.58% (active) | 4.72% (active) | -2.95% (active) | 2.79% (active) | 6.03% (active) | 0.688% (active) | 1.59% (active)
COc1cc(C2CC(=O)Nc3nc(N)[se]c32)cc(OC)c1OC (stereo not drawn) | 102% | 103% | 101% | 101% | 101% | 115% | 109% | 89.5% | 71.2 | 117 | 105% | 111 | 58.8% | 93.4% | 101% | 101% | 107% | 109% | 98.6% | 56.7%
CSc1ccccc1NP1(=O)OCC(C)([N+](=O)[O-])CO1 (stereo not drawn) | 106% | 98.4% | 109% | 105% | 105% | 101% | 93.1% | 105% | 98 | 101 | 97.3% | 98.6 | 98% | 93.7% | 98.2% | 107% | 109% | 101% | 98.1% | 104%
CC(=O)O[C@H]1CCC2C3CCC4=C/C(=N/O)CCC4(C)C3CCC21C (stereo partly drawn) | 90% | 98.1% | 93.1% | 110% | 75.9% | 79.9% | 72.3% | 76% | 93.6 | 91.4 | 93% | 103 | 99.3% | 99.5% | 104% | 107% | 70.8% | 74.4% | 110% | 78%
CC1CC=CCC12C(=O)NC(=S)NC2=O (stereo not drawn) | 113% | 102% | 122% | 117% | 115% | 114% | 103% | 107% | 98.4 | 105 | 106% | 101 | 104% | 103% | 104% | 118% | 113% | 104% | 105% | 116%
O=S(=O)(O)c1ccc(-c2ccc([As](=O)(O)O)cc2)cc1 | 105% | 110% | 110% | 104% | 98.5% | 100% | 103% | 99.1% | 98 | 98 | 99.8% | 103 | 93.8% | 106% | 105% | 107% | 108% | 103% | 103% | 105%
c1ccc(-c2ccc3ccccc3[o+]2)cc1 | 84.4% | 85.4% | 98.9% | 65% | 88.7% | 96.8% | 107% | 89.1% | 76.3 | 73.1 | 82.2% | 111 | 96.6% | 103% | 89.4% | 100% | 92.5% | 92% | 67% | 91.8%
CCOc1ccc(C(O)CN(C)Cc2ccccc2)cc1Cl (stereo not drawn) | 91.3% | 92.1% | 103% | 93.6% | 95.5% | 96% | 106% | 98% | 89.3 | 96.4 | 98.6% | 98.5 | 105% | 102% | 109% | 99.7% | 99.4% | 98.5% | 98.6% | 100%
Nc1c(Br)cc([N+](=O)[O-])cc1[N+](=O)[O-] | 98.4% | 92.9% | 101% | 105% | 97.7% | 113% | 114% | 103% | 102 | 101 | 103% | 116 | 98% | 106% | 107% | 108% | 105% | 103% | 103% | 105%
CC(=O)Nc1ccc(C=C2C(=O)NC(=O)NC2=O)cc1 | 101% | 101% | 124% | 104% | 111% | 106% | 103% | 109% | 93.3 | 99.1 | 96.8% | 106 | 101% | 107% | 105% | 125% | 108% | – | 94% | 112%
N#[N+]c1nc2nc(N)[nH]c(=O)c2[nH]1 | 103% | 98% | 105% | 107% | 104% | 100% | 97.9% | 104% | 96.8 | 97.7 | 98.5% | 111 | 100% | 104% | 94.2% | 113% | 101% | 97.9% | 90.7% | 108%
C[CH2][Pb]([CH2]C)([CH2]C)[O]C(=O)COC | -2.61% (active) | 6.09% (active) | 10.3% | 8.7% (active) | -14.8% (active) | 9.74% (active) | 8.99% (active) | 0.481% (active) | 14.1 | 19.3 | -20.8% (active) | 18.2 | 3.57% (active) | -4.48% (active) | -3.94% (active) | -3.39% (active) | 4.13% (active) | -28.3% (active) | 0.034% (active) | 5.08% (active)
COc1ccc(/C=C(/C(=O)N2CCCC2)c2cc(OC)c(OC)c(OC)c2)cc1N | 41.7% | 75.9% | 24.6% | 62% | 47.5% | 11.7% | 29.2% | 9.12% (active) | 14.5 | 41.5 | 35.3% | 60.9 | 41.8% | 54.5% | 28.7% | 0.49% (active) | 68.2% | 25.6% | 14.2% | 14.8%
O=C1c2ccccc2C(=O)N1[N+](=O)[O-] | 95.3% | 95.6% | 106% | 101% | 104% | 105% | 110% | 102% | 94.9 | 96.1 | 91.6% | 112 | 100% | 112% | 114% | 106% | 97.9% | 103% | 92.5% | 101%
Cc1ccc2oc(=O)c3c(c2c1)OC(N)=C(C#N)C3c1ccco1 (stereo not drawn) | 98.3% | 91.9% | 103% | 103% | 101% | 99.8% | 103% | 108% | 95.9 | 95.9 | 96.8% | 113 | 101% | 102% | – | 104% | 102% | 101% | 93.8% | 98.9%
N#CC1c2ccccc2C=CN1C(=O)c1ccc(N(CCCl)CCCl)cc1 (stereo not drawn) | 89.3% | 78.2% | 111% | 92.9% | 95.9% | 116% | 81.4% | 98.7% | 81.1 | 71.7 | 90.4% | 94.6 | 85.7% | 98.6% | 97.3% | 88.6% | 83.4% | 105% | 83.5% | 98%
